Measurements reported in PubChem BioAssay (EPA / NIEHS).
Results filed as inconclusive are left out. Calls of active or inactive are those of the source. How the source made its calls, unless noted: active means hit-call score of the fitted dose curve at least 0.9, where 1 is the maximum; inactive means score below 0.9.

Legend:
[1] = target: Glucocorticoid receptor (Homo sapiens) (UniProt P04150); test: ATG_GR_TRANS: Attagene TRANS-FACTORIAL HepG2 Assay for human Glucocorticoid Receptor (GR) (AID 2282978; active means hit-call score of the fitted dose curve at least 0.9, where 1 is the maximum;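 further: activators score as hits since higher reporter transcript over DMSO is fitted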); details: HepG2 Attagene TRANS GR reporter, mRNA transcription
In short: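 Reporter transcript levels, detected by fluorescence after RT-PCR and capillary electrophoresis, served as the endpoint. HepG2 cells bearing transfected GAL4-UAS reporters responsive to NR-GAL4 chimeras were incubated with compound 24 h; DMSO defined baseline.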

[2] = target: Hepatocyte nuclear factor 4-alpha (Homo sapiens) (UniProt P41235); test: ATG_HNF4a_TRANS: Attagene TRANS-FACTORIAL HepG2 Assay for human Hepatocyte Nuclear Factor 4 alpha (HNF4a) (AID 2282982; active means hit-call score of the fitted dose curve at least 0.9, where 1 is the maximum); details: HepG2 HNF4a transactivation reporter, mRNA readout
In short: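 In this trans-factorial format, a chimeric HNF4a-GAL4 fusion drives a GAL4-UAS reporter in transfected HepG2 liver cells. After 24 h treatment, reporter mRNA induction is measured by RT-PCR with capillary electrophoresis, relative to DMSO.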

[3] = ATG_M_06_TRANS: Attagene TRANS-FACTORIAL HepG2 Assay for M06 Transcription Factor (Internal Marker) (AID 2282983; active means hit-call score of the fitted dose curve at least 0.9, where 1 is the maximum); details: HepG2 Attagene TRANS M06 internal marker reporter
In short: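 mRNA levels of a reporter transcript, quantified as FAM fluorescence on capillary electrophoresis, served as readout. HepG2 cells expressing exogenous GAL4-chimera reporter constructs were exposed for 24 h. Gain of signal over DMSO was evaluated.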

[4] = target: Nuclear receptor subfamily 4 group A member 2 (Homo sapiens) (UniProt P43354); test: ATG_NURR1_TRANS: Attagene TRANS-FACTORIAL HepG2 Assay for human Nuclear Receptor Related Protein 1 (NURR1) (AID 2282985; active means hit-call score of the fitted dose curve at least 0.9, where 1 is the maximum); details: HepG2 Attagene TRANS reporter, mRNA readout
In short: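 Chimeric NR-Gal4 fusion activity measured in HepG2 after 24 h treatment. Reporter transcripts detected by RT-PCR and capillary electrophoresis fluorescence; positive-direction curve fitting against DMSO.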

[5] = target: Transcriptional activator Myb (Homo sapiens) (UniProt P10242); test: ATG_Myb_CIS: Attagene CIS-FACTORIAL HepG2 Assay for human Myeloblastosis (Myb) Proto-Oncogene Transcription Factor (AID 2282986); details: HepG2 Attagene CIS-FACTORIAL Myb reporter transcription; actives raise or lower the signal
In short: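 Transiently transfected HepG2 cells, treated 24 h. Reporter mRNA quantified by RT-PCR/capillary electrophoresis; bidirectional fit relative to DMSO.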

[6] = target: Nuclear respiratory factor 1 (Homo sapiens) (UniProt Q16656); test: ATG_NRF1_CIS: Attagene CIS-FACTORIAL HepG2 Assay for human Nuclear Respiratory Factor 1 (NRF1) Orphan Gene (AID 2282987); details: HepG2 NRF1 cis-element reporter, Attagene multiplex; actives raise or lower the signal
In short: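 Cells (HepG2, transient MRTU transfection) are exposed to compound for 24 h, then RNA isolated and reporter mRNA amplified and fluorescently labelled. Fragments are separated by capillary electrophoresis; signal change is fitted bidirectionally relative to DMSO.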

[7] = ATG_NFI_CIS: Attagene CIS-FACTORIAL HepG2 Assay for human Nuclear Factor I (NFI) (AID 2282989); details: HepG2 cis-regulatory reporter, NFI response element transcription; actives raise or lower the signal
In short: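 Transfected HepG2 liver cells, exposed 24 h, supplied total RNA for oligo(dT) reverse transcription and reporter-specific PCR. Labelled, HpaI-cut fragments were sized by capillary electrophoresis; DMSO set the baseline for bidirectional fitting.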

[8] = target: Myc proto-oncogene protein (Homo sapiens) (UniProt P01106); test: ATG_Myc_CIS: Attagene CIS-FACTORIAL HepG2 Assay for human Myelocytomatosis (Myc) Proto-Oncogene Transcription Factor (AID 2282990); details: HepG2, Attagene cis-reporter transcription factor activity; actives raise or lower the signal
In short: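 HepG2 cells transiently transfected with multiple cis-promoter-driven reporter transcription units, so endogenous TF activity is read. After 24 h compound exposure, reporter mRNA was quantified by RT-PCR, 6-FAM labelling, HpaI digestion and capillary electrophoresis; bidirectional fit versus DMSO.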

[9] = ATG_NRF2_ARE_CIS: Attagene CIS-FACTORIAL HepG2 Assay for human Nuclear Factor Erythroid 2 Related Factor 2 (NFR2) response to Antioxidant Response Elements (ARE) (AID 2282992); details: HepG2 Attagene ARE/NRF2 reporter, transcription factor activity; actives raise or lower the signal
In short: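 Using transiently transfected HepG2 cells exposed for 24 h, reporter mRNA levels were determined by RT-PCR with fluorescent primer extension and capillary electrophoresis, analysed for gain or loss of signal against DMSO.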

[10] = ATG_Oct_MLP_CIS: Attagene CIS-FACTORIAL HepG2 Assay for human Octamer-Binding Transcription Factor (Oct) (AID 2282993); details: HepG2 Attagene cis-factorial Oct reporter, mRNA; actives raise or lower the signal
In short: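 Using HepG2 cells bearing transfected cis-reporter constructs, mRNA induction was read after 24 h by fluorescent RT-PCR and capillary electrophoresis, with DMSO defining baseline for gain- or loss-of-signal fits.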

[11] = target: Cellular tumor antigen p53 (Homo sapiens) (UniProt P04637); test: ATG_p53_CIS: Attagene CIS-FACTORIAL HepG2 Assay for human p53 Transcription Factor (AID 2282994); details: HepG2 p53 cis-element reporter, Attagene mRNA; actives raise or lower the signal
In short: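 In HepG2 cells, reporter transcription units under cis-regulatory promoters were transiently introduced. Following 24 h treatment, RNA was processed to labelled, digested cDNA fragments read by capillary electrophoresis; fitting was bidirectional versus DMSO.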

[12] = ATG_NF_kB_CIS: Attagene CIS-FACTORIAL HepG2 Assay for human Nuclear Factor Kappa B (NF-kB) (AID 2282991); details: HepG2 Attagene cis-factorial NF-kB reporter mRNA; actives raise or lower the signal
In short: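 Measures mRNA induction of an NF-kB-responsive cis-element reporter in HepG2 cells transfected with multiple reporter units, sampled 24 h post-dosing; quantified by fluorescence after RT-PCR and capillary electrophoresis, fitted for activation or inhibition against DMSO.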

[13] = target: Bile acid receptor (Homo sapiens) (UniProt Q96RI1); test: ATG_FXR_TRANS: Attagene TRANS-FACTORIAL HepG2 Assay for Farnesoid X Receptor (FXR) (AID 2282979; active means hit-call score of the fitted dose curve at least 0.9, where 1 is the maximum;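 further: hits raise reporter mRNA above DMSO so AC50 marks FXR activation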); details: HepG2 Attagene TRANS FXR-GAL4 reporter transcription
In short: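 HepG2 cells were transiently transfected with GAL4-UAS reporters driven by chimeric NR-Gal4 proteins and dosed for 24 h. Reporter mRNA was quantified by RT-PCR, fluorescent labelling, HpaI digestion and capillary electrophoresis, with gain of signal scored versus DMSO.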

[14] = target: Oxysterols receptor LXR-alpha (Homo sapiens) (UniProt Q13133); test: ATG_LXRa_TRANS: Attagene TRANS-FACTORIAL HepG2 Assay for human Liver X Receptor alpha (LXRa) (AID 2282980; active means hit-call score of the fitted dose curve at least 0.9, where 1 is the maximum); details: HepG2 Attagene TRANS reporter, LXRa transactivation
In short: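 HepG2 cells transiently transfected with GAL4-UAS reporter units for chimeric NR-Gal4 proteins, exposed to chemicals for 24 h. Reporter mRNA quantified by RT-PCR and capillary electrophoresis; gain of signal fitted relative to DMSO.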

[15] = target: Oxysterols receptor LXR-beta (Homo sapiens) (UniProt P55055); test: ATG_LXRb_TRANS: Attagene TRANS-FACTORIAL HepG2 Assay for human Liver X Receptor beta (LXRb) (AID 2282981; active means hit-call score of the fitted dose curve at least 0.9, where 1 is the maximum); details: HepG2 Attagene TRANS GAL4-LXRb reporter, mRNA
In short: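 Measures induction of a Gal4-driven reporter transcript in HepG2 cells expressing an exogenous LXRb-Gal4 fusion. Cells are exposed to compound for 24 h before RNA isolation and RT-PCR with capillary electrophoresis detection.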

[16] = ATG_M_32_TRANS: Attagene TRANS-FACTORIAL HepG2 Assay for M32 Transcription Factor (Internal Marker) (AID 2282984; active means hit-call score of the fitted dose curve at least 0.9, where 1 is the maximum;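 further: transcript level of a background control reporter unit measured by RT-PCR and capillary electrophoresis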); details: HepG2 Attagene TRANS M32 internal marker reporter
In short: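 After 24 h dosing of transfected HepG2 cells, total RNA was reverse-transcribed, reporter sequences PCR-amplified, 6-FAM labelled by primer extension and HpaI-digested before capillary electrophoresis. Signal increase over DMSO was fitted.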

[17] = BSK_3C_TissueFactor: BioMAP Diversity Plus: 3C Assay for Tissue Factor Biomarker Activity (AID 2282997); details: BioMAP 3C HUVEC, tissue factor biomarker readout; actives raise or lower the signal
In short: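 Tissue Factor measured by ELISA, 24 h after treatment of primary HUVEC in the BioMAP 3C setting.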

[18] = BSK_3C_uPAR: BioMAP Diversity Plus: 3C Assay for Urokinase-type plasminogen activator receptor (uPAR) Biomarker Activity (AID 2282998); details: BioMAP 3C HUVEC, uPAR biomarker ELISA; actives raise or lower the signal
In short: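 In this endothelial cell-based assay, human umbilical vein primary cells were treated with chemicals and harvested at 24 h. uPAR was quantified using ELISA, with gains or losses fitted relative to DMSO controls.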

[19] = BSK_3C_VCAM1: BioMAP Diversity Plus: 3C Assay for Vascular cell adhesion molecule 1 (VCAM1) Biomarker Activity (AID 2282999); details: BioMAP 3C HUVEC, VCAM1 ELISA, cytokine-stimulated; actives raise or lower the signal
In short: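 Vascular primary endothelium (human umbilical vein) was exposed to chemicals and assayed 24 h later. VCAM-1 levels came from ELISA, with DMSO serving as baseline for bidirectional fitting.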

Measured: outcome

Bile acid receptor (Homo sapiens), sequence (Q96RI1 whole entry, looked up, the tested form may be a part): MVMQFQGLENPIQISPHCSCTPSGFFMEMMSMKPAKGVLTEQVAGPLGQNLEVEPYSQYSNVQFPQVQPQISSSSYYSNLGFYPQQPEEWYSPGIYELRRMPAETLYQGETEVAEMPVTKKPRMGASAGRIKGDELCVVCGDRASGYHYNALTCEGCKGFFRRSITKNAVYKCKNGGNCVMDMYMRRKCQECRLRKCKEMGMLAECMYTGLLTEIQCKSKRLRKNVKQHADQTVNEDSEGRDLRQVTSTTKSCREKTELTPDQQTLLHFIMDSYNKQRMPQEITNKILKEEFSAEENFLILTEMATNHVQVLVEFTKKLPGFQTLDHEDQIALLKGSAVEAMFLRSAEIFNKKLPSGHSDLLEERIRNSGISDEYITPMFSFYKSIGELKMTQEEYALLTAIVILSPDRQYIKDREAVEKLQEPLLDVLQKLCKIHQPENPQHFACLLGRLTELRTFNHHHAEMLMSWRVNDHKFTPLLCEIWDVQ
Transcriptional activator Myb (Homo sapiens), sequence (P10242 whole entry, looked up): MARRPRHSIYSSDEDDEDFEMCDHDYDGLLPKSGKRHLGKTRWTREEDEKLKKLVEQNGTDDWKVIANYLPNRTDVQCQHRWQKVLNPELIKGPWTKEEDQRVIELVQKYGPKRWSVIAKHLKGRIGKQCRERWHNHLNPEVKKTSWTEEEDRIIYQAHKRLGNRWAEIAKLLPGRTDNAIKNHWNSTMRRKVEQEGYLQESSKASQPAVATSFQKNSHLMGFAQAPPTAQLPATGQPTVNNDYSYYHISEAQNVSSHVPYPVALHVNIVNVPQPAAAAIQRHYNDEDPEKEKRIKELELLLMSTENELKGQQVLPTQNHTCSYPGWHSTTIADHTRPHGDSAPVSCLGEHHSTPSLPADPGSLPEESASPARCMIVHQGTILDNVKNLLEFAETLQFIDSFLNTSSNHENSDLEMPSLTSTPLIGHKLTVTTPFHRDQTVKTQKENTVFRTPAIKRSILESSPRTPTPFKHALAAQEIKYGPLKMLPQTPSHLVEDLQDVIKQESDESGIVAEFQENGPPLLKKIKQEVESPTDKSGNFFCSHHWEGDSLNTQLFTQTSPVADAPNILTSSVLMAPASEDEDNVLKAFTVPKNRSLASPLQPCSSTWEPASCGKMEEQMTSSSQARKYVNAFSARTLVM
Nuclear respiratory factor 1 (Homo sapiens), sequence (Q16656 whole entry, looked up, the tested form may be a part): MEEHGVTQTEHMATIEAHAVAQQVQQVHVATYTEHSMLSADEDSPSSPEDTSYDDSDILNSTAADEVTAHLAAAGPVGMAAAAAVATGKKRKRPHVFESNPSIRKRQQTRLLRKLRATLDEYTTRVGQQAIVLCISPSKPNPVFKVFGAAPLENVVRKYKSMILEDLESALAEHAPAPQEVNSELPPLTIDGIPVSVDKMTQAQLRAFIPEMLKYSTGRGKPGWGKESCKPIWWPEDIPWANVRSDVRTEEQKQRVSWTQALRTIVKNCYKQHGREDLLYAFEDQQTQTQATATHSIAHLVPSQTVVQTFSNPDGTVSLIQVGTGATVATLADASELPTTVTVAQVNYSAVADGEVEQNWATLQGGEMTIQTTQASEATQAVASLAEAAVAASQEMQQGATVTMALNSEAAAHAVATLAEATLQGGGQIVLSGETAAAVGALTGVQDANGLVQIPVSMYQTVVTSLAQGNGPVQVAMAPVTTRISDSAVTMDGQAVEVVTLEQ
Oxysterols receptor LXR-alpha (Homo sapiens), sequence (Q13133 whole entry, looked up, the tested form may be a part): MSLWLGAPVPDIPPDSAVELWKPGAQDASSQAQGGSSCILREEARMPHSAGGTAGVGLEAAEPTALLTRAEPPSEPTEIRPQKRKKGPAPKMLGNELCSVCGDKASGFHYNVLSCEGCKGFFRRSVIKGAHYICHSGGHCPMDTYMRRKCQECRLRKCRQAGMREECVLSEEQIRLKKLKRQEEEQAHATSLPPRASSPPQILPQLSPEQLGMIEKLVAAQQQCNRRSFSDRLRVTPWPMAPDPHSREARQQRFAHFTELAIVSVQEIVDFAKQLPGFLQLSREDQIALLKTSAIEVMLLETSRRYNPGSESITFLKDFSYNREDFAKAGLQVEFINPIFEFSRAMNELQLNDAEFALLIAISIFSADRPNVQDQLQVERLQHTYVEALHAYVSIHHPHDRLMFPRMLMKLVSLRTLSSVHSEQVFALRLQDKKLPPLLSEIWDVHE
Nuclear receptor subfamily 4 group A member 2 (Homo sapiens), sequence (P43354 whole entry, looked up, the tested form may be a part): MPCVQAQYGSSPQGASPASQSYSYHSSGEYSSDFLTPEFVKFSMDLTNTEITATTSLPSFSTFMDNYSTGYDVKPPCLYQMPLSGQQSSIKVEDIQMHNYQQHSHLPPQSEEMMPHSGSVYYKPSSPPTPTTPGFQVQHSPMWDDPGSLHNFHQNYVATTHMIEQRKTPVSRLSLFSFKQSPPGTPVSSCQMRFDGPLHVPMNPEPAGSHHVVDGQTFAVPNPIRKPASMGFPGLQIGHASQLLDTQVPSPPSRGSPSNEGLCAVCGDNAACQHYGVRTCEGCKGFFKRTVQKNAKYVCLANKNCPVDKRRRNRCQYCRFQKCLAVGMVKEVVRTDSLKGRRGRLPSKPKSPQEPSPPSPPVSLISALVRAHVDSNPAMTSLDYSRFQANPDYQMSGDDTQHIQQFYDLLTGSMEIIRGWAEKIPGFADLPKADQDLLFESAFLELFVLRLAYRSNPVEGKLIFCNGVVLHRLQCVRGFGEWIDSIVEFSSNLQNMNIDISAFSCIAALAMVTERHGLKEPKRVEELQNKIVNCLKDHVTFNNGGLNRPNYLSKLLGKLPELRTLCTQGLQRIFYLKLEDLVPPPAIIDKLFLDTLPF
Glucocorticoid receptor (Homo sapiens), sequence (P04150 whole entry, looked up, the tested form may be a part): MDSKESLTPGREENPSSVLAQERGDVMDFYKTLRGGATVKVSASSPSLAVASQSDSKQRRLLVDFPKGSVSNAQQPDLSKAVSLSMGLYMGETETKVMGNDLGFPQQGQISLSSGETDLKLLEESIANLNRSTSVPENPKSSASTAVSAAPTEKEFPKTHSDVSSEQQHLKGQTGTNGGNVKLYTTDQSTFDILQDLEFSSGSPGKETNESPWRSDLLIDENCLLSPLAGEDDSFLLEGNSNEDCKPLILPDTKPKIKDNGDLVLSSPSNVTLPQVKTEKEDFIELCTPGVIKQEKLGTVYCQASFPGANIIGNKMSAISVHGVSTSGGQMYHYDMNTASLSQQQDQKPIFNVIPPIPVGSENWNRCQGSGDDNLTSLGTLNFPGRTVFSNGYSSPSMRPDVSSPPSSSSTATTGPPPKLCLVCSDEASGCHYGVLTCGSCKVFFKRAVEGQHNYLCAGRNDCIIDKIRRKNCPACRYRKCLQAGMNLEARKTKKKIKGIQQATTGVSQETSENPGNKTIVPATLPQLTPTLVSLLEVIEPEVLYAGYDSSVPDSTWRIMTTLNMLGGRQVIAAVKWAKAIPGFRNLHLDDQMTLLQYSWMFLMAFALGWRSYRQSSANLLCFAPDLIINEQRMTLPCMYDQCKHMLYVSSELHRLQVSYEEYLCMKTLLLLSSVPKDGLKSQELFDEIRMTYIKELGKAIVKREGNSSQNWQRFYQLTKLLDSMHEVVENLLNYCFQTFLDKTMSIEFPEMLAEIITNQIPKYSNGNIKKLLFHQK
Cellular tumor antigen p53 (Homo sapiens), sequence (P04637 whole entry, looked up, the tested form may be a part): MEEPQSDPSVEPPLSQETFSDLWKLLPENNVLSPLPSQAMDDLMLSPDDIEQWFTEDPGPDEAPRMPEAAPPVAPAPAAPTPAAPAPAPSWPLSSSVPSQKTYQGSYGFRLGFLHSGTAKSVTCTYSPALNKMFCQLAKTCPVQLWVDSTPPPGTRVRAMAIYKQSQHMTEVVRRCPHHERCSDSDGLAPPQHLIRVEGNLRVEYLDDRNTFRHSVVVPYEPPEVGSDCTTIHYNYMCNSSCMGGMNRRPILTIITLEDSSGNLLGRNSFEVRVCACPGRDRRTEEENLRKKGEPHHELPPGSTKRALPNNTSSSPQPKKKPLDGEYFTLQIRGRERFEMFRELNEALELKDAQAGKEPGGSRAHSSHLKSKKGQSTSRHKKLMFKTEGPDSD
Myc proto-oncogene protein (Homo sapiens), sequence (P01106 whole entry, looked up): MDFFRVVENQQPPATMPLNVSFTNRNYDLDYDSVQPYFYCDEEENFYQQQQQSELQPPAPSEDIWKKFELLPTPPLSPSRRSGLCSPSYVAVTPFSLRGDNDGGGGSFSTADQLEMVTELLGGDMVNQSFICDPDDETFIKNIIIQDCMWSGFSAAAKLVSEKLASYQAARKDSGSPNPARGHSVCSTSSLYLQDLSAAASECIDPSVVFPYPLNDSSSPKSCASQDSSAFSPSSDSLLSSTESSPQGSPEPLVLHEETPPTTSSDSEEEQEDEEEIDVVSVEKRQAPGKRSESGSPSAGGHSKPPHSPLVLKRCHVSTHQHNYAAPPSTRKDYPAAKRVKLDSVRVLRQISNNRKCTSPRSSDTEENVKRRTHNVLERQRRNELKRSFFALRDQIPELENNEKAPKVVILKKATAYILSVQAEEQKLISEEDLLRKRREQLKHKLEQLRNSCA
Oxysterols receptor LXR-beta (Homo sapiens), sequence (P55055 whole entry, looked up, the tested form may be a part): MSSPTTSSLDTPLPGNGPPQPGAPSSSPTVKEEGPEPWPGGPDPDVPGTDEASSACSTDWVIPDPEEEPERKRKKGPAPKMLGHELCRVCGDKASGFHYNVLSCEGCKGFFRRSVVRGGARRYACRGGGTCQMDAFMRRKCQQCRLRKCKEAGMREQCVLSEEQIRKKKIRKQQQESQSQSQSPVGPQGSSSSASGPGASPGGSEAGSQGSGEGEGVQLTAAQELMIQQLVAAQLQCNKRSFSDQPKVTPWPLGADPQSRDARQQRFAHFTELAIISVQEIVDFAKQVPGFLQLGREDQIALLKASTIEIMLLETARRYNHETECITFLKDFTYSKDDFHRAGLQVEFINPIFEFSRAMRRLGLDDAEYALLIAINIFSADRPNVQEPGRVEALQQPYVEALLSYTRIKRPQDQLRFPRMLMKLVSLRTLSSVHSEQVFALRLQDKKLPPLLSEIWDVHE

C=CCCCCCCCCO
inactive: [1] | [2] | [3] | [4] | [5] | [6] | [7] | [8] | [9] | [10] | [11]

CCCSSCCC
inactive: [1] | [2] | [3] | [4] | [5] | [6] | [7] | [8] | [12] | [10] | [11]

CCCCNS(=O)(=O)c1ccccc1
inactive: [13] | [14] | [15] | [2] | [3] | [16] | [5] | [6] | [7] | [8] | [12] | [9] | [10] | [11]

CCCCCCCCCCCC(=O)N(C)CC(=O)O
inactive: [1] | [5] | [7] | [8] | [10] | [17] | [18]

CCCCCC1=CCCC1=O
inactive: [13] | [15] | [2] | [3] | [5] | [7] | [8] | [12] | [17] | [18] | [19]

CCCCCC(=O)OCC
inactive: [13] | [14] | [5] | [6] | [7] | [8] | [11]

CC(=O)c1ccc(S(=O)(=O)NC(=O)NC2CCCCC2)cc1
inactive: [1] | [4] | [5] | [6] | [7] | [8] | [9] | [10] | [11]

CCOC(=O)OC(=O)OCC
inactive: [13] | [14] | [15] | [2] | [3] | [16] | [5] | [6] | [7] | [8] | [12] | [9] | [10] | [11]

COCC(=O)O
inactive: [1] | [2] | [16] | [4] | [5] | [6] | [7] | [8] | [12] | [10] | [11]

Clc1cccnc1
inactive: [13] | [14] | [15] | [2] | [3] | [16] | [5] | [6] | [7] | [8] | [9] | [10] | [11]
